PubChem BioAssay (NCI)
The panel holds about 83,000 compounds, 20% with a hit somewhere; the sample as a whole holds those more often.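 Note: values are percent growth. 100 is the growth of untreated cells, values between 100 and 0 indicate rising inhibition; between -100 and 0 indicates cell death.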 Activity calls are given as the source filed them. How the source made its calls: active means growth percent below 10; inactive means the rest.

How the values were obtained:
Experiment in all cases: NCI-60 one-dose screen, 48 h (100 = growth as untreated, 0 = no growth, -100 = all killed)
Conditions in all cases: 10 µM unless noted
[1] = tested on: T-47D breast
[2] = tested on: BT-549 breast
[3] = tested on: MDA-MB-435 melanoma
[4] = tested on: SW-620 colon
[5] = tested on: MCF7 breast
[6] = tested on: HCT-116 colon
[7] = tested on: HCC-2998 colon
[8] = tested on: KM12 colon

Measured: growth

Cc1cc(C)c(-c2c(N)cc(Br)cc2Br)c(N)c1
inactive: [1] 54.6% | [2] 69.6% | [4] 48.5% | [5] 21.4% | [6] 23.5% | [7] 75.1% | [8] 40.5%
active: [3] -25.8%

C/C(=N/NC(N)=S)c1sc(Nc2cccc(Cl)c2)nc1C
inactive: [1] 30.9% | [2] 84.1% | [3] 84.5% | [4] 81.8% | [5] 76.1% | [6] 74.4% | [7] 107% | [8] 87.8%

COc1ccc2sc3c(NCCCNCCO)nc4ccccc4c3c(=O)c2c1
inactive: [1] 86.5% | [2] 81.7% | [3] 10.6% | [5] 25.7%
active: [4] -83.2% | [6] -79.3% | [7] -84.3% | [8] -15.6%

Cc1ccc(C(=O)N/N=C/c2cccc(Oc3ccccc3)c2)cn1
active: [3] -48%
inactive: [1] 66.3% | [2] 38.1% | [4] 29.3% | [5] 37.2% | [6] 32.8% | [7] 55.4% | [8] 22.8%

N#Cc1c(-c2ccc(Cl)cc2)nc(NCCO)[nH]c1=O
inactive: [1] 89.4% | [2] 102% | [3] 106% | [4] 112% | [5] 95.3% | [6] 104% | [7] 103% | [8] 96.9%

O=C1CCC(C(=O)NCCNCCNC(=O)C2CCC(=O)N2)N1 (stereo unspecified)
inactive: [1] 85% | [2] 81.3% | [3] 104% | [4] 94.8% | [5] 98.3% | [6] 87.8% | [7] 105% | [8] 102%

O=S(=O)(NCCCNc1cc(-c2c(-c3cccc(O)c3)nc3sccn23)ccn1)c1cccc2ccccc12
active: [1] 8.57%
inactive: [2] 25.5% | [3] 35.6% | [4] 47.1% | [5] 35.4% | [6] 33.1% | [7] 59.2% | [8] 34.8%

COc1cc(C(=O)/C=C/c2sc(Cl)nc2Cl)cc(OC)c1OC
active: [4] -61% | [5] -68.1% | [6] -54.3% | [7] -58.3%
inactive: [1] 28.2% | [2] 86.2% | [3] 98.5% | [8] 28.4%

Cc1cc(=O)[nH]c(=O)n1Cc1cn(-c2c3ccccc3nc3ccccc23)nn1
active: [1] -5.49% | [5] 2.54%
inactive: [2] 90% | [3] 95.6% | [4] 83.9% | [6] 63.1% | [7] 62.5% | [8] 98.6%

C[C@H](C(=O)Nc1ccc(S(N)(=O)=O)cc1)S(=O)(=O)c1ccccc1
inactive: [1] 93.2% | [2] 96.8% | [3] 102% | [4] 110% | [5] 96.1% | [6] 92.1% | [7] 111% | [8] 104%

CCCSc1nc2ccc(C)cc2cc1/C=[N+](\[O-])c1ccccc1
active: [3] -24.1% | [6] 9.07%
inactive: [1] 56.6% | [2] 42.1% | [4] 22.7% | [5] 21.8% | [7] 98.2% | [8] 25%

CCOC(=O)/C=C1\S/C(=N\Nc2ccc([N+](=O)[O-])cc2[N+](=O)[O-])N(Cc2ccccc2)C1=O
inactive: [1] 56% | [2] 109% | [3] 98.2% | [4] 70.9% | [5] 72.8% | [6] 75.3% | [7] 93% | [8] 97.5%

COc1ccc(C2CC(c3ccc(Nc4ccnc5cc(Cl)ccc45)cc3)=NN2C=O)cc1 (stereo unspecified)
inactive: [1] 51.1% | [2] 63.7% | [4] 70.9% | [5] 40.3% | [6] 55.7% | [7] 57.8% | [8] 66.2%
active: [3] -3.72%

C=C(C)[C@@H]1CC[C@]2(N=C=O)CC[C@]3(C)[C@H](CC[C@@H]4[C@@]5(C)Cc6c([nH]c7ccccc67)C(C)(C)[C@@H]5CC[C@]43C)[C@@H]12
inactive: [1] 62.4% | [2] 84.3% | [3] 86.4% | [4] 78% | [5] 39.5% | [6] 11.6% | [7] 98.4% | [8] 70.5%

c1ccc(-c2nc3sc(-c4ccccc4)cn3n2)cc1
inactive: [1] 36.7% | [2] 99.9% | [3] 99.2% | [4] 94.9% | [5] 38.3% | [6] 88.9% | [7] 104% | [8] 81.1%

Cc1cc(Cl)ccc1NS(=O)(=O)c1ccc(-c2cnc(C3CC3)o2)cc1
inactive: [1] 49.6% | [2] 11.5% | [4] 21.9% | [5] 12.7% | [6] 12.9% | [7] 15.9% | [8] 15.5%
active: [3] -36.4%

COc1ccc2c(c1)c(-c1nn3cc(-c4cccs4)nc3s1)cn2C
inactive: [1] 43.6% | [2] 101% | [3] 87.6% | [4] 82.3% | [5] 60.4% | [6] 82.8% | [7] 98.9% | [8] 70.4%

Cc1ccc(/C=C2\Oc3ccc(O)c(O)c3C2=O)cc1
inactive: [1] 47.3% | [2] 43.1% | [3] 82.4% | [4] 30.7% | [5] 31.6% | [6] 17.8% | [7] 70.2% | [8] 77%

CCCCCCNC(=O)Oc1ccc(/C(=C(\C)c2ccc(Cl)cc2)c2ccc(OCCN(CC)CC)cc2)cc1
inactive: [1] 39.7% | [2] 82.7% | [3] 65% | [4] 18.2% | [5] 24.6% | [6] 29.6% | [7] 78.7% | [8] 44.6%

COc1ccc(-c2cc3c4c(nc5ccccc5c4c2)CC(c2cc(OC)c(OC)c(OC)c2)O3)cc1 (stereo unspecified)
inactive: [1] 14.1% | [2] 64.6% | [3] 56.4% | [4] 37.9% | [5] 61.3% | [7] 43.1% | [8] 60.4%
active: [6] 1.01%

CCCCn1c(=O)c(-c2cc(-c3ccc(Cl)cc3)nc(-c3ccc(Cl)cc3)c2)cc2cc(Cl)ccc21
inactive: [1] 103% | [2] 106% | [3] 103% | [4] 99.7% | [5] 98.4% | [6] 106% | [7] 102% | [8] 102%

COc1cc2cc(Oc3ccc(NC(=O)Nc4ccc(F)c(C(F)(F)F)c4)cc3)c(C)nc2cc1OCCN1CCOCC1
inactive: [1] 21.8% | [2] 40.3% | [3] 16.5% | [4] 15.5% | [7] 44.9% | [8] 11.2%
active: [5] 3.62% | [6] 9.66%

N#Cc1c(-c2ccc(Cl)cc2)nc2c(c(-c3ccccc3)nn2-c2ccccc2)c1-c1ccc(O)cc1
inactive: [1] 55.4% | [2] 62.3% | [3] 49% | [4] 54.4% | [5] 19.6% | [6] 14.3% | [7] 84.9% | [8] 41%

COc1cccc(Cc2cc(-c3ccccc3)nn(CC(=O)c3ccccc3)c2=O)c1
inactive: [1] 72.5% | [2] 64.5% | [3] 61.2% | [4] 55.1% | [5] 45.9% | [6] 68.9% | [7] 84.7% | [8] 57.8%

COc1ccc(C2CC(c3ccc(Nc4nc(Nc5ccc(F)cc5)nc(Nc5ccc(Cl)cc5)n4)cc3)=NN2C(C)=O)cc1 (stereo unspecified)
inactive: [1] 72.5% | [2] 143% | [3] 97.1% | [4] 109% | [5] 105% | [6] 94.6% | [7] 99.7% | [8] 135%

COc1cc(C)c(Cc2cnc(N)nc2N)cc1OC
inactive: [1] 92.7% | [2] 95.4% | [3] 112% | [4] 102% | [5] 101% | [6] 112% | [7] 108% | [8] 111%

CCOC(=O)CC1C(COC(=O)NC)OC(n2cnc3c(NC(=O)Nc4ccccc4)ncnc32)C1O[Si](C)(C)C(C)(C)C (stereo unspecified)
inactive: [1] 29.1% | [2] 64.5% | [3] 49.3% | [4] 72.2% | [5] 11.7% | [6] 17.1% | [8] 31.2%
active: [7] -8.59%

c1ccc(Nc2cc(-c3cccnc3)[nH]n2)cc1
inactive: [1] 99.5% | [2] 99.4% | [3] 101% | [4] 115% | [5] 88.9% | [6] 105% | [7] 104% | [8] 96.3%

COc1cc(C(=O)c2cnc(-c3c[nH]c4cccc(C)c34)[nH]2)cc(OC)c1OC
active: [3] -43.5% | [6] -10.4% | [8] 0.911%
inactive: [1] 52.2% | [2] 38.3% | [4] 18% | [5] 17.7% | [7] 20.1%

COc1ccc(C(=O)C(C)C)c2ccccc12
inactive: [1] 92.2% | [2] 113% | [3] 97.9% | [4] 95.2% | [5] 107% | [6] 101% | [7] 107% | [8] 101%

N#Cc1cccc(NC(=O)c2cc(-c3ccc(F)cc3F)ccc2O)c1
inactive: [1] 16.1% | [4] 18.8% | [7] 26.5%
active: [2] 5.92% | [3] 8.27% | [5] 3.66% | [6] 7.36% | [8] 7.89%

COc1ccc(-c2ncnc3c2ncn3CC#CCCl)cc1
inactive: [1] 53.1% | [2] 50.1% | [3] 40.2% | [4] 48.9% | [5] 35.7% | [6] 52.5% | [7] 84.8% | [8] 72.6%
